What was measured:
Assay in all cases: log2 ratio of Biotin-Ahx-Ub-VS probe labelling (fragment/DMSO); higher = less target engagement (more negative = stronger competition), active = hit call of the paper (q ≤ 0.05, log2 ratio ≤ -1)
Details in all cases: compound concentration: 200 uM; treatment time: 3 h
[1] = molecular target: T1, ALG13 (UniProt Q9NP73)
T1 sequence (whole entry): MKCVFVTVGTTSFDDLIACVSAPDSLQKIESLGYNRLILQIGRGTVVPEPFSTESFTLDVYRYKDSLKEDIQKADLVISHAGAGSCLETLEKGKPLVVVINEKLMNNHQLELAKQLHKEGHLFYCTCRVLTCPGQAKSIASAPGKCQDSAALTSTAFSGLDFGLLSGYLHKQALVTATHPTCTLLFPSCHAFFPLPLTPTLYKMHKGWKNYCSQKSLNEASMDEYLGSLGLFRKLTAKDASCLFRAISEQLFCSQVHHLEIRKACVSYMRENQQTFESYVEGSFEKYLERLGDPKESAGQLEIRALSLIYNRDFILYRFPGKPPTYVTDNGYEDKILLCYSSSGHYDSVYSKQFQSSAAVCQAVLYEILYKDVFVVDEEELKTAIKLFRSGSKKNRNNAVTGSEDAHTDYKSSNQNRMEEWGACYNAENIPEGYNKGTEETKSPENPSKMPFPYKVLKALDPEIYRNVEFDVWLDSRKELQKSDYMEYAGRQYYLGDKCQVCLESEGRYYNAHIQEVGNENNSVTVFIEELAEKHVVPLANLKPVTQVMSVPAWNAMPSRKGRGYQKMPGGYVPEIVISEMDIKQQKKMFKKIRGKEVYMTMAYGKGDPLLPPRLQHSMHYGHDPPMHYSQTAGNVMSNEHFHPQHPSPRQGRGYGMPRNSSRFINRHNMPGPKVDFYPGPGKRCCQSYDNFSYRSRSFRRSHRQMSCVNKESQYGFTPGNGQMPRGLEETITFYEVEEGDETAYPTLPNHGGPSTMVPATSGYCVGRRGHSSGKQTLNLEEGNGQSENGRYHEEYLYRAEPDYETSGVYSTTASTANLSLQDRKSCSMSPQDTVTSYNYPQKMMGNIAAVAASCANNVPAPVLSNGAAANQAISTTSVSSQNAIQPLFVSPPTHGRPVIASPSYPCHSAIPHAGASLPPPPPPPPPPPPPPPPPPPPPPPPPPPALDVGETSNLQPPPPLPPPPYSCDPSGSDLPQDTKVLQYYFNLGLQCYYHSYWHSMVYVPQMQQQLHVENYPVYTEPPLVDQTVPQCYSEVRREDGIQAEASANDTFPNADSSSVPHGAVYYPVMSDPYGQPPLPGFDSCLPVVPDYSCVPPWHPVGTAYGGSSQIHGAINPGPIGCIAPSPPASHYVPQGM
How it was run: (§1)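 The table lists average log2 ratios of fragment over vehicle, from an unpaired t-test on global-median-normalised Spectronaut label-free quantities. Proteins with ≥2 unique peptides were used. Samples were HEK293T lysate (495 µg) treated in triplicate with fragment at 200 µM or vehicle for 3 h, then with Biotin-Ahx-Ub-VS (0.5 µM final) for 1 h, with labelled DUBs NeutrAvidin-enriched and run by diaPASEF LC-MS/MS.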

[2] = molecular target: ATXN3 (UniProt P54252)
ATXN3, sequence (P54252 whole entry): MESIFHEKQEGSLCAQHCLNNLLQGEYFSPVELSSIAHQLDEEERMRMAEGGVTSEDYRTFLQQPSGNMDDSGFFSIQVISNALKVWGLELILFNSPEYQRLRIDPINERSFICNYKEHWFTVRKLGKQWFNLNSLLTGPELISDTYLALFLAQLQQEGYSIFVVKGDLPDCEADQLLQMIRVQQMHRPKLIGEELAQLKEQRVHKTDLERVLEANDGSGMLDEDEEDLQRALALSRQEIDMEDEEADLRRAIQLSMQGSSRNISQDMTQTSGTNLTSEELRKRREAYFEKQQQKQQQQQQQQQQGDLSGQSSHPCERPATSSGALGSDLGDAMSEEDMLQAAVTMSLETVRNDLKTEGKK
How it was run: as §1

[3] = molecular target: T2, BAP1 (UniProt Q92560)
T2 sequence (whole entry): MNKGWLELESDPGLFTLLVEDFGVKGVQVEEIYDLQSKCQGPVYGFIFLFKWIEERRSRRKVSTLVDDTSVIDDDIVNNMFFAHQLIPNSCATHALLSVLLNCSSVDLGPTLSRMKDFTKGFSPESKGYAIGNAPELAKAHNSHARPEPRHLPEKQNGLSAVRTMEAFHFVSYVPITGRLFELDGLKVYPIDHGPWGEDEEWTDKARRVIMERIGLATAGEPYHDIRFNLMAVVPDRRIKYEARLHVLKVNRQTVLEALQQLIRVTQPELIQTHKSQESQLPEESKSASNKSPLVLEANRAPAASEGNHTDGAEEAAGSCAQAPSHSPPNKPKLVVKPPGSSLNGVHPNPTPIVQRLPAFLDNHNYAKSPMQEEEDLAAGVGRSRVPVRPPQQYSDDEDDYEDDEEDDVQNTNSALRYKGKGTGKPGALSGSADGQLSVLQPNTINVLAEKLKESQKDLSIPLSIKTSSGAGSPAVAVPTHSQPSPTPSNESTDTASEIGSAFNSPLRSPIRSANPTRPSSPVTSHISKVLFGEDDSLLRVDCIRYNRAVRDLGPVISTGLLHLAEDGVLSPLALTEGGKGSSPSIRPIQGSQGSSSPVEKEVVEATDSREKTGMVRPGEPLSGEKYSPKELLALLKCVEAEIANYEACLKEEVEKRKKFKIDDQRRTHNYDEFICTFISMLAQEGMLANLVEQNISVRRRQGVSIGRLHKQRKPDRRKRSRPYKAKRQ
How it was run: as §1

[4] = molecular target: EIF3F (UniProt O00303)
EIF3F, sequence (O00303 whole entry): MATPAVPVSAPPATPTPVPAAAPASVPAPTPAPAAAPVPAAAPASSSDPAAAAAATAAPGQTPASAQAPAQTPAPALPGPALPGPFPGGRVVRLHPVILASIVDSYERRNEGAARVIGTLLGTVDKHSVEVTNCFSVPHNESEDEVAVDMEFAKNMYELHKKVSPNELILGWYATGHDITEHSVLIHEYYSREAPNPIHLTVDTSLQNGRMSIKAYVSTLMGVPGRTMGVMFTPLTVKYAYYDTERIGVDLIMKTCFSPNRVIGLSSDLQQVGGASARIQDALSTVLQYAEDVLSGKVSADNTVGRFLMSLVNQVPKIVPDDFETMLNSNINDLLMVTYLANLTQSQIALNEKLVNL
How it was run: as §1

[5] = molecular target: EIF3H (UniProt O15372)
EIF3H, sequence (O15372 whole entry): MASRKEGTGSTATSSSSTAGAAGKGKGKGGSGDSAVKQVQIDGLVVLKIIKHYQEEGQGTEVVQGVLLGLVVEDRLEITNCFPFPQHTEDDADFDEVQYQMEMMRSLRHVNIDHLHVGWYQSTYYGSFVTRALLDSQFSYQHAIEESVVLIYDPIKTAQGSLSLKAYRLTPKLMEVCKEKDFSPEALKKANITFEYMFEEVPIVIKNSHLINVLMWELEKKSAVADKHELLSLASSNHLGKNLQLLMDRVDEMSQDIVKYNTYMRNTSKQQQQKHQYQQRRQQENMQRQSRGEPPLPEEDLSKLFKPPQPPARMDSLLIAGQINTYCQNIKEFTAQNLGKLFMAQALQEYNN
How it was run: as §1

[6] = molecular target: T3, FAM105A (UniProt Q9NUU6)
T3 sequence (whole entry): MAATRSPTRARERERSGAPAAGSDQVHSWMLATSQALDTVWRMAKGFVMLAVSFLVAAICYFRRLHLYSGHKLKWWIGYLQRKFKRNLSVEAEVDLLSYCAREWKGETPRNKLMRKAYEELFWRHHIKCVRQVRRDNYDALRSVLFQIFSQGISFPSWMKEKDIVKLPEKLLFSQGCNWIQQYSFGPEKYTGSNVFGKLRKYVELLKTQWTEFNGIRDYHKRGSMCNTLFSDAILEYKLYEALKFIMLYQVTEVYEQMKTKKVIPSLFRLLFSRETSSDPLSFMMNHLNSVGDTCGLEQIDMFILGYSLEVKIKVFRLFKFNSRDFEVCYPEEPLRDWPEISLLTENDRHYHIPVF
How it was run: as §1

[7] = molecular target: OTUB1 (UniProt Q96FW1)
OTUB1, sequence (Q96FW1 whole entry): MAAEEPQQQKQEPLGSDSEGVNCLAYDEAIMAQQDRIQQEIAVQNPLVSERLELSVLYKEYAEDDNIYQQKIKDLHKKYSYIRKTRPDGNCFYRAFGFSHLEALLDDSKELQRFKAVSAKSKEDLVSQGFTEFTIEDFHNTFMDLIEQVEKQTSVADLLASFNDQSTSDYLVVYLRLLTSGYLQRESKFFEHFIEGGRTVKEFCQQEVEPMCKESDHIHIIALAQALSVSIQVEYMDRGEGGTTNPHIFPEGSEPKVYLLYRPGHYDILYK
How it was run: as §1

[8] = molecular target: T4, OTUD4 (UniProt Q01804)
T4 sequence (whole entry): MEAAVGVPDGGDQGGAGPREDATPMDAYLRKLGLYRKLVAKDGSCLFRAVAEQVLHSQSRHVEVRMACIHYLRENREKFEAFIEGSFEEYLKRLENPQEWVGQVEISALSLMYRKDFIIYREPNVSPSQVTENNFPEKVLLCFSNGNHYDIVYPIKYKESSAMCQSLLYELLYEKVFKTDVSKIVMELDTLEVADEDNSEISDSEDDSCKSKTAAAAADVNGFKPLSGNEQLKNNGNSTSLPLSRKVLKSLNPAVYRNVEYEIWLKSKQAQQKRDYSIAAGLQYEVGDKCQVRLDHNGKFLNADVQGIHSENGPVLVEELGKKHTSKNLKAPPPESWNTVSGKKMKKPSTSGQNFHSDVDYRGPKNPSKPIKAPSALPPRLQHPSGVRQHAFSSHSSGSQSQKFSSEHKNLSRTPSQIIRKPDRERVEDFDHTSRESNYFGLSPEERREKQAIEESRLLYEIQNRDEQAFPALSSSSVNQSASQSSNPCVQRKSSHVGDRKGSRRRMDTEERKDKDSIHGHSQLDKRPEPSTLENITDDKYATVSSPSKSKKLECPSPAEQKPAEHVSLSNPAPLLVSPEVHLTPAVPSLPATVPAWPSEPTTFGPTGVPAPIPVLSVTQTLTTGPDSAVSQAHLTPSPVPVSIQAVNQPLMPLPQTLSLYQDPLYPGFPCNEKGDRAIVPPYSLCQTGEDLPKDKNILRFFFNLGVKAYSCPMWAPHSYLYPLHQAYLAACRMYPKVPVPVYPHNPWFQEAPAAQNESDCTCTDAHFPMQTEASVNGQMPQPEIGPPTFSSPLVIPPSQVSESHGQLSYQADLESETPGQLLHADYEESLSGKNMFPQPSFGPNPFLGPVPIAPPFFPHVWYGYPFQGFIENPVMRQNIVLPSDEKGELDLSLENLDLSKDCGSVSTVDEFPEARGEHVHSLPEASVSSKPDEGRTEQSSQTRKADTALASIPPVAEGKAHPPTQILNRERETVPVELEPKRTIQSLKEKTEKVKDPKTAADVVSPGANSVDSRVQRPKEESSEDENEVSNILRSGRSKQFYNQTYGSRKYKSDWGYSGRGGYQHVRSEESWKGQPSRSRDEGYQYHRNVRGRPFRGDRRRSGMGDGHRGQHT
How it was run: as §1

[9] = molecular target: T5, OTUD5 (UniProt Q96G74)
T5 sequence (whole entry): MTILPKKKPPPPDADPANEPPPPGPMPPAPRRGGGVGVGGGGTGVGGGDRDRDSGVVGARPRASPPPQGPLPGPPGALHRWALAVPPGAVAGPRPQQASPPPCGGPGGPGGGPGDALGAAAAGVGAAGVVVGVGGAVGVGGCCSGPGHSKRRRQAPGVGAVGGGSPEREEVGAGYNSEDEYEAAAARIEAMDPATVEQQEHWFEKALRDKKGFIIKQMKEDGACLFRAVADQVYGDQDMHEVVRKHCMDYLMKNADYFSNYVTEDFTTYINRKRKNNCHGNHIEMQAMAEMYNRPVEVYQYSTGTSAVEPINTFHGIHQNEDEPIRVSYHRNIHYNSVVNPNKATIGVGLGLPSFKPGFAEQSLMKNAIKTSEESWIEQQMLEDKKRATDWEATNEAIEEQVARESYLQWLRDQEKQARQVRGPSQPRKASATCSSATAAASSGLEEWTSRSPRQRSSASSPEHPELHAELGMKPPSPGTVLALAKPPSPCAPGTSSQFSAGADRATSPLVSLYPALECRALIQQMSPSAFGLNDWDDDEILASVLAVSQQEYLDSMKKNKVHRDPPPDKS
How it was run: as §1

Measured: log2 ratio of Biotin-Ahx-Ub-VS probe labelling

CCN1C(=O)C2CN(C(=O)CCl)CCN2C1=O (centres undefined)
inactive: [1] 0.104 | [2] -0.84 | [3] -0.369 | [4] -0.18 | [5] 0.0778 | [6] -0.218 | [7] -0.315 | [8] -0.523 | [9] -0.206

— the supplement of paper PMC11732987, “Enantioselective OTUD7B fragment discovery through chemoproteomics screening and high-throughput optimisation” (Communications Chemistry, 2025)
